From the supplement of paper PMC7801607

Tests used:
CHO = assay: % viability of CHO cells (MTT); higher = less toxic; conditions: 48 h
Procedure, shortened: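 CHO cells were seeded at 10^6 cells/well in 200 µL and left overnight to attach. The medium was then replaced with fresh medium containing compound at 2 or 20 µM for 48 h. Survival was read colorimetrically with the tetrazolium (MTT) assay. Percent viability was expressed relative to untreated cells.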

HepG2-A16-CD81 = assay: % inhibition of HepG2 viability (CellTiter-Glo); higher = more toxic; conditions: 5 µM
[1] = tested on: Plasmodium falciparum NF54 stage IV/V gametocytes; assay: % inhibition of gametocyte viability (PrestoBlue); higher = more inhibition; conditions: 48 h
Procedure, shortened: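 Stage IV/V NF54 gametocytes (2% gametocytaemia, 5% haematocrit, 100 µL/well) were exposed to compound at 1 or 5 µM. Incubation was 48 h at 37 °C, stationary and hypoxic, followed by 10 µL PrestoBlue for 2 h. Fluorescence at 612 nm was read on 70 µL of transferred supernatant. Percent inhibition of gametocyte viability was normalised to DMSO and kill controls from a single run.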

[2] = tested on: Plasmodium falciparum NF54 asexual blood stage; assay: % inhibition of asexual blood stage proliferation (pLDH); higher = more inhibition; conditions: 72 h
Procedure, shortened: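 Plasmodium falciparum NF54 ring-stage cultures (1% haematocrit, 2% parasitaemia) were exposed to compound at 2 or 20 µM in 96-well plates. Incubation was 72 h at 37 °C under 4% CO2, 3% O2 and 93% N2. Survival was read colorimetrically at 620 nm with the parasite lactate dehydrogenase assay. Percent inhibition of asexual proliferation was normalised to DMSO and kill controls, and the screen was run on two separate occasions.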

[3] = tested on: Plasmodium falciparum NF54 stage IV/V gametocytes; assay: % inhibition of gametocyte viability (ATP bioluminescence); higher = more inhibition; conditions: 24 h
Procedure, shortened: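 In 96-well plates, compound at 1 or 5 µM was added to 30,000 density-gradient-enriched stage IV/V NF54 gametocytes per well and incubated for 24 h at 37 °C. ATP readout used the Promega BacTiter Glo bioluminescence system. Percent inhibition of gametocyte viability comes from a single run, normalised to control wells.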

[4] = tested on: Plasmodium falciparum NF54 stage IV/V gametocytes; assay: % inhibition of gametocyte viability (luciferase reporter); higher = more inhibition; conditions: 48 h
Procedure, shortened: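 Compound at 1 or 5 µM was added to stage IV/V NF54-Pfs16-GFP-Luc gametocytes (2% gametocytaemia, 2% haematocrit) and incubated stationary and hypoxic at 37 °C for 48 h. A GloMax-Multi+ reader measured luminescence over 10 s integration on 30 µL lysate plus 30 µL Promega luciferin substrate. Percent inhibition values were normalised to controls within a single run.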

[5] = tested on: Plasmodium berghei ANKA liver stage in HepG2-A16-CD81; assay: % inhibition of liver stage parasite viability (luciferase); higher = more inhibition; conditions: 5 µM; 48 h
Method: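 Single-concentration screen of the MMV Pandemic Response Box. P. falciparum NF54 asexual blood stages: pLDH assay, 72 h at 37 °C, 2 and 20 µM, n=2. Stage IV/V gametocytes (NF54): luciferase reporter (NF54-Pfs16-GFP-Luc, 48 h), ATP bioluminescence (24 h) and PrestoBlue (48 h) at 1 and 5 µM, n=1. P. berghei liver stage (luciferase in HepG2-A16-CD81, 48 h post infection) at 5 µM, n=4. All normalised to DMSO and kill controls as % inhibition.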
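For % inhibition of HepG2 viability (CellTiter-Glo) in this document: HepG2-A16-CD81 hepatoma cells plated as in the liver-stage assay but without sporozoites, with DMSO wells as negative and 25 µM puromycin as positive control.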

Row | Compound | % viability of CHO cells (CHO; 2 µM) | % viability of CHO cells (CHO; 20 µM) | % inhibition of HepG2 viability (HepG2-A16-CD81) | % inhibition of gametocyte viability ([1]; 1 µM) | % inhibition of gametocyte viability ([1]; 5 µM) | % inhibition of asexual blood stage proliferation ([2]; 2 µM) | % inhibition of asexual blood stage proliferation ([2]; 20 µM) | % inhibition of gametocyte viability ([3]; 1 µM) | % inhibition of gametocyte viability ([3]; 5 µM) | % inhibition of gametocyte viability ([4]; 1 µM) | % inhibition of gametocyte viability ([4]; 5 µM) | % inhibition of liver stage parasite viability [5]
1 | O=C1NC(=S)N/C1=C\c1cc(Br)cc(Br)c1O | 91.8% | 63.5% | -2.5% | 1.86% | < 0% | 10.8% | 17.1% | < 0% | < 0% | < 0% | < 0% | -2.17%
2 | O=S(=O)(Nc1cccc2cccnc12)c1ccccc1 | 85% | 121% | 5.35% | 4.79% | < 0% | 8.89% | 70% | < 0% | < 0% | < 0% | < 0% | 0.562%
3 | Nc1nc(-c2ccccc2)nc2c1ncn2[C@@H]1O[C@H](COS(=O)(=O)NC(=O)c2ccccc2O)[C@@H](O)[C@H]1O | 102% | 129% | 3.69% | 16.3% | 11% | 19.4% | 71.1% | < 0% | < 0% | < 0% | < 0% | 2.37%
4 | Cc1oncc1C(=O)Nc1ccc(C(F)(F)F)cc1 | 113% | 96.1% | -5.44% | < 0% | < 0% | 50.7% | 38% | 12% | < 0% | 23.8% | 45.6% | -59.9%
5 | Nc1nnnn1CCOc1c2[nH]c3ccc(Cl)cc3c2cc2c1[nH]c1ccc(Cl)cc12 | 98.6% | 121% | 5.71% | < 0% | < 0% | 11.9% | 95.2% | < 0% | < 0% | < 0% | 31.2% | 24.1%
6 | O=C(NCc1ccc2c3c(cccc13)C(=O)N2)c1cccs1 | 135% | 156% | 1.86% | < 0% | < 0% | 6.3% | 16% | < 0% | < 0% | < 0% | 16.9% | 17.9%
7 | CC[C@@H]1C(=O)OC[C@@H]1Cc1cncn1C | 111% | 110% | -1.73% | < 0% | < 0% | 5.57% | 14.4% | < 0% | < 0% | < 0% | 10.7% | -7.29%
8 | CN(C)CC(=O)Nc1ccc2[nH]c(=O)c3ccccc3c2c1 | 97.8% | 109% | -2.53% | < 0% | < 0% | 24.3% | 32.5% | 11.1% | 2.31% | < 0% | 4.93% | 9.83%
9 | Nc1nc(-c2ccccc2)nc2[nH]nc(Nc3ccc(C(F)(F)F)cc3)c12 | 80.5% | 60.9% | -9.27% | 15% | 7.65% | 20% | 80.5% | < 0% | < 0% | < 0% | < 0% | 53.1%
10 | CNCC(=O)OCc1cccnc1N(C)C(=O)OC(C)[n+]1cnn(C[C@](O)(c2cc(F)ccc2F)[C@@H](C)c2nc(-c3ccc(C#N)cc3)cs2)c1 (stereo partly drawn) | 94.9% | 98.8% | 14.7% | 8.15% | 23.3% | 0.721% | 37.7% | < 0% | < 0% | < 0% | < 0% | 29.6%
11 | O=C(O)c1sccc1S(=O)(=O)n1ccc2cc(Br)ccc21 | 93.4% | 97.8% | -1.44% | 12.3% | 30.7% | 49.8% | 84.9% | < 0% | < 0% | < 0% | < 0% | 8.54%
12 | CCC[C@@H]1C[C@@H](C(=O)N[C@@H]([C@H]2O[C@H](SC)[C@H](O)[C@@H](O)[C@H]2O)[C@H](C)Cl)N(C)C1 | 89.5% | 103% | 5.96% | 10.3% | 24.2% | 72.9% | 93.2% | < 0% | 1.18% | < 0% | < 0% | 92.2%
13 | O=C(c1cc(O)nc2ccccc12)N1CCN(c2ccccc2)CC1 | 95.9% | 52.7% | -2.09% | < 0% | < 0% | 24.8% | 48.3% | 4.72% | 10.4% | < 0% | < 0% | 34.2%
14 | FC(F)(F)c1cc(C(F)(F)F)c2ccc3nc(-c4nnco4)cn3c2n1 | 93.3% | 124% | 8.21% | 17.1% | 21.3% | 19.6% | 26.8% | < 0% | < 0% | 1.44% | 18% | 17.6%
15 | CCNC(=O)Nc1cn2c(-c3ncc(CC)cn3)cc(-c3cccnc3)cc2n1 | 91.8% | 58.4% | 0.015% | 19.9% | 36.7% | 46% | 88.1% | 7.29% | 24.5% | 1.08% | 6.06% | 4.97%
16 | CC(C)(C)NC(=O)N[C@H](C(=O)N1C[C@H]2[C@@H]([C@H]1C(=O)NC(CC1CCC1)C(=O)C(N)=O)C2(C)C)C(C)(C)C (stereo partly drawn) | 108% | 50.4% | 9.51% | 4.37% | 8.14% | 36.6% | 73.7% | < 0% | < 0% | < 0% | < 0% | -15.2%
17 | O=C(O)C(Cc1c[nH]c2ccccc12)N1C(=O)c2ccccc2C1=O (stereo not drawn) | 89.9% | 92% | -0.93% | < 0% | < 0% | 33.4% | 72.4% | 8.39% | < 0% | 13% | 22.9% | 21.1%
18 | C/C(=N\NC(=O)C1CC1c1ccccc1)c1ccc(NC(=O)c2ccco2)cc1 (stereo not drawn) | 101% | 69.1% | -5.96% | < 0% | 14.5% | 18.8% | 38.7% | 3.34% | < 0% | < 0% | < 0% | 13.7%
19 | CC[C@H](NC(=O)[C@H](C)NC)C(=O)N1C[C@@H](O)C[C@H]1Cc1c(-c2[nH]c3cc(F)ccc3c2C[C@@H]2C[C@H](O)CN2C(=O)[C@H](CC)NC(=O)[C@H](C)NC)[nH]c2cc(F)ccc12 | 102% | 117% | 15% | 5.89% | 54.9% | 75.7% | 83.1% | 28.6% | 76.9% | 17% | 56% | 37.5%
